Results reported in PubChem BioAssay AID2148 (The Scripps Research Institute Molecular Screening Center, 2009).
The whole screen tested about 2,400 compounds, of which about 1,500 (62%) were called active. The set was probably picked from earlier hits. Not all results are given here. A number with no mark means an inactive call. Rule as the data show it: active = inhibition above about 22%; inactive = the rest.

What follows are molecules tested against Melanin-concentrating hormone receptor 1 (Homo sapiens) (UniProt Q99705) (assay: antagonism of human MCHR1 receptor – cell-based, fluorescence, counter-screen for GPR7 antagonist project (AID 2148;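 also: 0% = vehicle with agonist and 100% = vehicle without agonist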)). Settings: MCHR1-expressing cells, fluorescence antagonist assay; at 4.4 µM; active compounds read high.

Row | SMILES | inhibition
1 | CCn1c2ccc(F)cc2c2nnc(SCCN3CCOCC3)nc21 | -2.62%
2 | Cn1c(=O)c([N+](=O)[O-])c(Oc2ccccc2)c2ccccc21 | 30.5% (active)
3 | CC(NCc1ccccc1OC1CCCC1)c1ccccc1 (stereo not given) | 33% (active)
4 | Cc1cccc(-c2nc3ccc(C(=O)NCCN4CCN(C)CC4)cc3nc2-c2cccc(C)c2)c1 | 34.7% (active)
5 | CCC(C)c1ccccc1NC(=O)CN(C)CC(=O)Nc1ccccc1SC (stereo not given) | 24.8% (active)
6 | COc1ccc(C2Nc3ccccc3C(=O)N2Cc2ccccc2)cc1Cn1nnc2ccccc21 (stereo not given) | 32.1% (active)
7 | Cc1ccc(NC(=S)N(CCCN2CCC(C)CC2)Cc2ccco2)cc1 | -1.82%
8 | OC(CNCC1CCCO1)Cn1c2ccc(Br)cc2c2cc(Br)ccc21 (stereo not given) | 81.1% (active)
9 | N#CC1=C(SCc2ccc(C#N)cc2)N=C(N)C(c2nc(-c3ccccc3)cs2)C12CCCCC2 (stereo not given) | 24.5% (active)
10 | COc1ccccc1N(C(=O)Cn1nnc2ccccc21)C(C(=O)NCc1ccco1)c1ccc(C)o1 (stereo not given) | 25.9% (active)
11 | Clc1ccc(C2CC(c3cccs3)n3ncnc3N2)cc1Cl (stereo not given) | 15.5%
12 | Cc1ccc2[nH]cc(CCNC(=O)c3ccc([N+](=O)[O-])cc3)c2c1 | 49% (active)
13 | CC(C)(C)NCc1cc(Br)ccc1OC1CCCC1 | 11.2%
14 | COc1cccc(CNCCc2c[nH]c3ccccc23)c1OCc1ccccc1F | 83.6% (active)
15 | Cc1cccc(NC(=O)c2cccc(C(=O)Nc3cccc(C)c3C)n2)c1C | 25.4% (active)
16 | COc1ccc(C(=O)CSc2nnc(COc3ccccc3)n2Cc2ccco2)cc1 | 38.8% (active)
17 | N=c1c2c(-c3ccccc3)c(-c3ccccc3)n(Cc3ccccc3)c2ncn1CCCO | 38.1% (active)
18 | COc1ccccc1Oc1ccc(S(=O)(=O)Nc2cccnc2)cc1 | 39.9% (active)
19 | O=C(CN1CCN(C(=S)NC2CCCC2)CC1)Nc1ccc(Oc2ccccc2)cc1 | 52.8% (active)
20 | C=CCNC(=O)COC(=O)c1ccccc1C(=O)N(C)C1CCCCC1 | -2.95%
21 | O=C(Cc1ccc(Cl)cc1)NC(=S)Nc1ccccc1O | 96.4% (active)
22 | COc1ccc([N+](=O)[O-])cc1N(CC(O)CN(CC(C)C)CC(C)C)S(=O)(=O)c1ccc(C)cc1 (stereo not given) | 66% (active)
23 | CC(C)OCCCNc1ncnc2c1[nH]c1ccc(F)cc12 | 70.9% (active)
24 | Cc1ccccc1NC(=S)NC(=O)Cc1ccc(Cl)cc1 | 65.3% (active)
25 | COc1ccc(C(CCNCc2ccccc2F)c2ccc(F)cc2)cc1 (stereo not given) | 42.1% (active)
